Screening data: PubChem, several laboratories
Compounds with a hit are over-represented: about 3.5% of the library has one in this group of screens.
Autofluor counter: counter-screen for toxin protease inhibitors: compound fluorescence; compound autofluorescence counterscreen, microsphere flow cytometry; active compounds read high; hit rate 3.1% among 360,000; fluorescence intensity (concentration not given with the values); in the data active means fluorescence intensity above about 16000; inconclusive means no clear call, values can overlap the other calls
BoNT F protease: BoNT/F light chain protease inhibitors, primary screen, biochemical, flow cytometry, MLPCN library | Botulinum neurotoxin type F light chain protease (Clostridium botulinum) | Multiplex microsphere protease cleavage assay | inhibition, % at 10 µM | hit rate 0.22% among 360,000; in the data active means inhibition above about 35%, passing the limit was not always enough; inconclusive means no clear call, values can overlap the other calls
BoNT A protease: BoNT/A light chain protease inhibitors, primary screen, biochemical, flow cytometry, MLPCN library; Botulinum neurotoxin type A light chain protease (Clostridium botulinum A str. ATCC 3502); multiplex microsphere protease substrate cleavage; inhibition, % at 10 µM; hit rate 0.17% among 360,000; AID 588499, 2011
Vc quorum ag: inducers of Vibrio cholerae quorum light production without autoinducers, primary screen, BH1578 luxS cqsA deficient, single point; V. cholerae BH1578 lux reporter, luminescence, 6 h; AID 588436, 2011; activation, % at 18.7 µM; hit rate 0.16% among 350,000; in the data active means activation mostly above about 9.7%, no sharp cut-off; inconclusive means no clear call, values can overlap the other calls; inactive means mostly below about 3.7%
Anthrax LF inh2: Bacillus anthracis LF protease inhibitors, primary screen, biochemical, multiplex microsphere, MLPCN library. Lethal factor (Bacillus anthracis), P15917. hit rate 0.12% among 360,000. inhibition, % at 10 µM. multiplex microsphere protease cleavage assay. AID 588501, 2011
Target sequence (P15917 whole entry, looked up): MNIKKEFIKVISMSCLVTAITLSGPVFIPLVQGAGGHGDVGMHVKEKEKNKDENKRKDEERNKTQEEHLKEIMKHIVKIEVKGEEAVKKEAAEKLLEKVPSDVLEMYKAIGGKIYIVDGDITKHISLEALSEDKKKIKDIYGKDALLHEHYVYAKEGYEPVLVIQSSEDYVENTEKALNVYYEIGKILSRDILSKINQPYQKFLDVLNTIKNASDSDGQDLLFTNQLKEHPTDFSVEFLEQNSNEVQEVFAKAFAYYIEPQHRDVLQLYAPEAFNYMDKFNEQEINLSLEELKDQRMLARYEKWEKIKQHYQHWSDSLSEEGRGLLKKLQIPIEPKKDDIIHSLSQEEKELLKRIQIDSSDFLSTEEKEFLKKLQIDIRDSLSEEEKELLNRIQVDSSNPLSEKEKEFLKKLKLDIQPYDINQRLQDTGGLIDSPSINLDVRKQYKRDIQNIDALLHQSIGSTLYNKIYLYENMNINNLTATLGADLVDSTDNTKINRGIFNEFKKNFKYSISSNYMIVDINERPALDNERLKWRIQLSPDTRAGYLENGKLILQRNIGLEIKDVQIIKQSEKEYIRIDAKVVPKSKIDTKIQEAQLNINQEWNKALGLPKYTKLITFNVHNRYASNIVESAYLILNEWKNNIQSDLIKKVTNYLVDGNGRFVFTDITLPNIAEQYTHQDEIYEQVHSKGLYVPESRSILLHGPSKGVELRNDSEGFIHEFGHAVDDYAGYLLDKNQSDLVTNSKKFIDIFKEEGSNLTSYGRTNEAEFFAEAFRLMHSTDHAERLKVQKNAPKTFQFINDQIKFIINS
Each line names hits and unclear results; the compound was inactive in the other large screens. Unless noted, no stated cut-off is given here; in the data, active means inhibition above about 30%; inconclusive means no clear call, values can overlap the other calls; inactive means below that.

O=C(COC(=O)C1CC1)c1c[nH]c2ccccc12	Autofluor counter 19998
N#CC1=C(Nc2ccc(Br)cc2)CCC1	Autofluor counter 16939
CCCCC(=O)Nc1sc2c(c1C(=O)OCC)CCC(C=O)=C2Cl	Autofluor counter 21678, BoNT A protease inconclusive
CCN(CC)C(=O)c1ccc2nc(-c3ccccc3)c(-c3ccccc3)nc2c1	none
COc1ccc(-c2csc(C(C)(O)c3cccc(F)c3)n2)cc1 (stereo not drawn)	none
CC1(O)C(c2ccccc2)=Nc2ccccc21 (stereo not drawn)	none
O=C(c1ccccc1)c1ccc(O)cc1O	none
CC(C)c1ccc(-c2c(C#N)c(N)nc(SCC(=O)N3CCCCC3)c2C#N)cc1	none
Cc1cccc(-n2nc3c(c2NC(=O)c2ccc(S(=O)(=O)N4CCOCC4)cc2)CSC3)c1C	Autofluor counter 23238, BoNT A protease inconclusive
COc1ccc(NC(=S)Nc2nc(CC(=O)Nc3ccccc3OC)cs2)cc1	none
COC(=O)COc1ccc(Oc2cc(C)nc(SC)n2)nn1	Autofluor counter 21755, BoNT A protease inconclusive
CCC(Sc1nc2ncccc2[nH]1)C(=O)N1CCOCC1 (stereo not drawn)	none
Cc1oc2c(c1C(=O)c1ccc(Cl)cc1)C(=O)C(=O)c1ccccc1-2	BoNT A protease 30.1
COc1cc2[nH]c(=S)n(-c3ccccc3)c(=O)c2cc1OC	none
c1ccc(-c2noc(CSc3nnnn3C3CCCCC3)n2)cc1	Autofluor counter 20752
O=C1CC(N2CCOCC2)C(=O)N1Cc1ccc(N2CCCC2=O)cc1 (stereo not drawn)	none
Cc1nnc(SCCOC(N)=O)n1C	Autofluor counter 20927
O=C(CC12CC3CC(CC(C3)C1)C2)NCc1ccncc1	Autofluor counter 16408
Cc1ccc(S(=O)(=O)CCC(=O)OCC(=O)NC(=O)c2ccccc2)cc1	Autofluor counter 40297
COc1ccc(N(Cc2cc3cccc(C)c3[nH]c2=O)S(C)(=O)=O)cc1	Autofluor counter 24150
COc1ccc(Nc2nc(N3CCCCC3)nc(N3CCCCC3)n2)c(OC)c1	none
CCCCCNC(=O)c1c[nH]c2ccc(S(=O)(=O)N3CCC4(CC3)OCCO4)cc2c1=O	none
CCOC(=O)C1(Cc2cccc(OC)c2)CCCN(CCO)C1 (stereo not drawn)	none
Cn1cnnc1SCC(=O)c1c[nH]c2ccccc12	Autofluor counter 25248
O=C(NCc1ccccn1)c1ccc(Br)s1	Autofluor counter 17043
O=C(CSc1nc2ccccc2c(=O)n1-c1ccccc1)c1c[nH]c2ccccc12	none
CCCCN(CC)CCNS(=O)(=O)c1ccc2c(c1)oc(=O)n2C	none
CCn1c(COc2ccc(C)cc2)nnc1SCc1nc2ccccc2[nH]1	Autofluor counter 19776
Cc1c(Cl)cccc1Nc1nc(N)nc(CSc2ncccn2)n1	Autofluor counter 20532
C=CCN1C(=O)c2cccc3c(N4CCCCC4)ccc(c23)C1=O	BoNT A protease 30
COC(=O)c1ccccc1OCC(=O)NC1CCCCC1	Autofluor counter 21631
COC(=O)CC1COc2ccccc2N1C(=O)c1ccc(Cl)cc1 (stereo not drawn)	Autofluor counter 23189
O=C(COC(=O)CCN1C(=O)/C(=C\C=C\c2ccccc2)SC1=S)Nc1ccc(Br)cc1	BoNT A protease 41
COc1cccc(C(=O)CSc2nccn2C)c1	none
O=C1CCCC2=C1C(c1ccc(Cl)cc1)n1c(s/c(=C\c3ccc4ccncc4c3)c1=O)=N2 (stereo not drawn)	BoNT A protease 37
Cc1cccc(Nc2nc(NCCCN3CCOCC3)nc(N)c2[N+](=O)[O-])c1	none
CC(=O)N(Cc1cccnc1)Cc1cc2ccccc2[nH]c1=O	Autofluor counter 23316
c1ccc(Cn2c(NCc3ccco3)nc3ccccc32)cc1	Autofluor counter 22272, BoNT A protease inconclusive
CCCn1cnc2cc(NCc3ccccn3)ccc21	none
Cc1ccc(CCN2CC(C(=O)NCCCOC(C)C)CC2=O)cc1 (stereo not drawn)	Autofluor counter 21642
COC(=O)[C@@H](NC(=O)NC(C)CCc1ccccc1)C(C)C (stereo partly drawn)	none
CCOc1cc(CN2CCSCC2)ccc1O	Autofluor counter 16487
CC(C)C(=O)c1cn(CC(=O)N2CCCc3ccccc32)c2ccccc12	Autofluor counter 23272, BoNT A protease inconclusive
COC(=O)c1ccc(OCC(=O)NC2CCCCCCC2)cc1	none
CC1CCCN(C(=O)c2cc(F)c(F)cc2Cl)C1 (stereo not drawn)	Autofluor counter 22587
COc1ccc(CCN2C(=O)C3C4C=CC(C3C2=O)C2C(=O)N(CCc3ccc(OC)c(OC)c3)C(=O)C42)cc1OC (stereo not drawn)	Autofluor counter 19991
COc1ccc(NC(=O)CN2CCN(S(=O)(=O)N3CCCCCC3)CC2)cc1	none
Cc1ccc(N(Cc2ccccc2)C(=O)c2cccc(S(=O)(=O)N3CCOCC3)c2)cc1	none
CC(C)c1nnc(NC(=O)CSc2nc3ccccc3s2)s1	Autofluor counter 20149
O=C1CCNCCN1[C@H](CO)c1ccccc1	none
CC1Nc2ccc(C(=O)NC3CCCCC3)cc2NC1=O (stereo not drawn)	none
COc1ccc(-c2nc3c(n2O)CCC/C3=N\O)cc1	Autofluor counter 21176, BoNT A protease inconclusive
CN(C(=O)NC1CCCCC1)c1ccccc1	none
O=C(Nc1cccc(Cl)c1)c1ccc(=O)[nH]n1	none
COc1ncccc1C(=O)NCC(CC(=O)O)c1ccccc1 (stereo not drawn)	Autofluor counter 16335
COc1ccccc1N(CC(O)Cn1ccnc1C)S(=O)(=O)c1ccccc1 (stereo not drawn)	none
COC(=O)C(C)n1nc(C)n(-c2ccc(C)cc2)c1=O (stereo not drawn)	Autofluor counter 22187
CCOC(=O)Cc1nnc(NC(=O)c2ccccc2OCC)s1	none
COc1cc2cc(CN(CCO)C(=O)c3cccs3)c(=O)[nH]c2cc1OC	none
COc1ccc(NC(=O)C2CC2(Cl)Cl)cc1S(=O)(=O)N1CCCCC1 (stereo not drawn)	none
S=C(NN=Cc1ccccn1)N(Cc1ccccn1)Cc1ccccn1	none (no result: Vc quorum ag)
Cc1nnc(-c2cccc(Br)c2)c2cn(-c3ccccc3)nc12	Autofluor counter 32979
Cc1ccc(N2CC(C(N)=O)CC2=O)cc1C (stereo not drawn)	none
CCCNC(=O)c1cc(C2CCCCN2C(=O)CCCc2ccccc2)on1 (stereo not drawn)	none
Nc1ccc(S(=O)(=O)Nc2nccc(/C=C/c3cccc([N+](=O)[O-])c3)n2)cc1	none
CCOC(=O)CNc1nc(C(C)(C)C)nc2c1nnn2Cc1ccccc1Cl	Autofluor counter 23473
